Experimental findings from article PMC7862700, “An all-to-all approach to the identification of sequence-specific readers for epigenetic DNA modifications on cytosine” are described below.

Holding throughout (test): DAPPL (digital affinity profiling via proximity ligation, sequencing); 10 mM Tris-HCl pH 7.5, 50 mM NaCl, 1 mM DTT, 4% glycerol, room temperature, 30 min; GST-TFs on glutathione beads, 16-mer random dsDNA library, 0.1% formaldehyde crosslink after washing; high values mean tight binding
Holding throughout (conditions): protein: recombinant; tags: N-terminal GST; dsDNA, one strand shown

One experiment deals with T1, ELK1 (Homo sapiens, UniProt P19419 1-428).
T1 sequence: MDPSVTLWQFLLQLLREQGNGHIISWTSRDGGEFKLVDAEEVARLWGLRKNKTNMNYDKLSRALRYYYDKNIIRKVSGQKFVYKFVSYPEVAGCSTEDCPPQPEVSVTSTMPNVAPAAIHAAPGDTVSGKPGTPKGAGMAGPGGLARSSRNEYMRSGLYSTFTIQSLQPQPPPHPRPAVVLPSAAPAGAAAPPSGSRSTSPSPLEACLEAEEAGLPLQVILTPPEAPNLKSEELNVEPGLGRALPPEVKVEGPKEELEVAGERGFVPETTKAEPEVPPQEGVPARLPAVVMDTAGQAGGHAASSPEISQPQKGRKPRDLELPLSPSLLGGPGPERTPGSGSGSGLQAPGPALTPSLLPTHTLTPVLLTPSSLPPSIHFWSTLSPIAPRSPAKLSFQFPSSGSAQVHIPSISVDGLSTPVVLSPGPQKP
Put shortly: (§1)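 GST fusions of human transcription factors were expressed in yeast and captured with glutathione beads. Once given DNA barcodes and pooled alongside a tag-only sample, they were incubated for 30 min at room temperature with 200 nmole of a random double-stranded 16-mer DNA library in Tris/NaCl/DTT/glycerol buffer, then washed, crosslinked (0.1% formaldehyde), proximity-ligated, PCR-amplified and sequenced on an Illumina NextSeq500. The binding signal of each hexamer is its read frequency for a factor divided by its frequency for the tag-only sample.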

The target in another experiment is T2, GABPA (Homo sapiens, UniProt Q06546 1-454).
T2 sequence: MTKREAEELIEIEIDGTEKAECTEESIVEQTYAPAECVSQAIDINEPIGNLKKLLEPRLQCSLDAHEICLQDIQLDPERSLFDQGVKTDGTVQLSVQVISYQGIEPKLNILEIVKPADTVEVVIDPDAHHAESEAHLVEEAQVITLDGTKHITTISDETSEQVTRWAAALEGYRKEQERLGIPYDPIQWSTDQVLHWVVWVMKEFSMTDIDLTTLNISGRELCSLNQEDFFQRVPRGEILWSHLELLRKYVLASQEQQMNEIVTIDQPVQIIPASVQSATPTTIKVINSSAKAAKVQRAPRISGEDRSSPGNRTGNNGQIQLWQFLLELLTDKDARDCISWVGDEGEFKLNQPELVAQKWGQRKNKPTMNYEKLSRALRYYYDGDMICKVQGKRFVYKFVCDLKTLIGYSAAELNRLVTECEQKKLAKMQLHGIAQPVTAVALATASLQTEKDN
Put shortly:
as §1

For the next experiment, the target named is T3, ERG (Homo sapiens, UniProt P11308 1-479).
T3 sequence: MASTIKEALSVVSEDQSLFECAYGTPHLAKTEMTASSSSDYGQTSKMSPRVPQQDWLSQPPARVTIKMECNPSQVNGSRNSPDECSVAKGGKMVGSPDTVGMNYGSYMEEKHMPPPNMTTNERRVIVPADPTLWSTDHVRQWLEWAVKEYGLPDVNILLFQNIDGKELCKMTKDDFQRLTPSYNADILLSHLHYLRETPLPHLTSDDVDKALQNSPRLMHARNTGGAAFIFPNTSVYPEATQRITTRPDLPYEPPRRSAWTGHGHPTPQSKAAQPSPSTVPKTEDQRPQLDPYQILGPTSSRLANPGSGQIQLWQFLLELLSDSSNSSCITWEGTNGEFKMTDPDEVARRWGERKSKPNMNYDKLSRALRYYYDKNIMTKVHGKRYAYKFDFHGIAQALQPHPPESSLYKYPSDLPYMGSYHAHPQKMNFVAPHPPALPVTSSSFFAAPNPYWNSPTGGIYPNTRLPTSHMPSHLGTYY
Put shortly:
as §1

Another experiment addresses ELF1 (Homo sapiens, UniProt P32519 1-619). Summed up: as §1
A further experiment deals with T4, EHF (Homo sapiens, UniProt Q9NZC4 1-300).
T4 sequence: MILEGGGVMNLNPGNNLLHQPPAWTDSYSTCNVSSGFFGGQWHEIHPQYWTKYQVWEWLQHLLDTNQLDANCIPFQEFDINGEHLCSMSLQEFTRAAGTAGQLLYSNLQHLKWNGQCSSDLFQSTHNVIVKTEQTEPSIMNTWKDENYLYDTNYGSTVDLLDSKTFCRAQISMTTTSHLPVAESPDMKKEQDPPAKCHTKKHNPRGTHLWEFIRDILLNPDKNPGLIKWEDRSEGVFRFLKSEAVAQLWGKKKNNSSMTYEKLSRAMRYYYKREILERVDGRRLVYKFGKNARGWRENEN
Put shortly: as §1

In the next experiment the target is SPIB (Homo sapiens, UniProt Q01892 1-262). Summed up:
as §1

The next experiment has as its target T5, FEV (Homo sapiens, UniProt Q99581 1-238).
T5 sequence: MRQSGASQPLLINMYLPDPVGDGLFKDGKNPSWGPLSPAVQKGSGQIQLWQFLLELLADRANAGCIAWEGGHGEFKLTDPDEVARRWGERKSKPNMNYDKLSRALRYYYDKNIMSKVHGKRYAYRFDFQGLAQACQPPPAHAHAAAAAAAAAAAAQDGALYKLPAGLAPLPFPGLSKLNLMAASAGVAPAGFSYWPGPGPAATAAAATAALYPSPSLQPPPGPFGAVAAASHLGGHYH
Put shortly: as §1

The target of the next experiment is ETV5 (Homo sapiens, UniProt P41161 1-510). Summed up: as §1
Chain of ETV5 (P41161 whole entry): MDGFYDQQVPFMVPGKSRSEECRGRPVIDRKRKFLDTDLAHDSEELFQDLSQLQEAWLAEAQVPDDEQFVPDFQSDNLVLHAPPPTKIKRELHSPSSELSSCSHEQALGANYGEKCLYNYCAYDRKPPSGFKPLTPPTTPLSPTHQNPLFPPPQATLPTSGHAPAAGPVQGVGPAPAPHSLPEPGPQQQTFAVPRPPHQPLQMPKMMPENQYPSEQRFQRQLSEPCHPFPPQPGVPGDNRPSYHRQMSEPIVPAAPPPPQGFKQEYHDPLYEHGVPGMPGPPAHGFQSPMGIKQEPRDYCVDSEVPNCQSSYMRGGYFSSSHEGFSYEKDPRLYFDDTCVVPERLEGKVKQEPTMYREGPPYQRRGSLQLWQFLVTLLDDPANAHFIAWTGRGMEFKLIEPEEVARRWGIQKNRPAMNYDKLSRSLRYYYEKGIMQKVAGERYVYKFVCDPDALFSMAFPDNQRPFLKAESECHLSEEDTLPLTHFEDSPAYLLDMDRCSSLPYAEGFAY
For a further experiment, the target named is ELF4 (Homo sapiens, UniProt Q99607 1-663). Summed up:
as §1

A further experiment has as its target T6, ELK4 (Homo sapiens, UniProt P28324-2 1-405).
T6 sequence: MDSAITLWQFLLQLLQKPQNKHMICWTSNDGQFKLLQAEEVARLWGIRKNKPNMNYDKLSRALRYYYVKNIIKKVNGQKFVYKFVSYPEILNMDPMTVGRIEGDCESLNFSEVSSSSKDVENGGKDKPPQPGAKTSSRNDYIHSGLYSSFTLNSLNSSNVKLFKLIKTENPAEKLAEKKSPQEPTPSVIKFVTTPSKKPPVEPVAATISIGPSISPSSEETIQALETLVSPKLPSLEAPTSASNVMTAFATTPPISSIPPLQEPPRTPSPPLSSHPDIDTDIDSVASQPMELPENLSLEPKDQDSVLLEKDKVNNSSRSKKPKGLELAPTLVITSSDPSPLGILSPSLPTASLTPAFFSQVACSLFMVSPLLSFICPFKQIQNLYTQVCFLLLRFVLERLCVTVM
Put shortly: as §1

The next experiment deals with T7, ETV2 (Homo sapiens, UniProt O00321 1-342).
T7 sequence: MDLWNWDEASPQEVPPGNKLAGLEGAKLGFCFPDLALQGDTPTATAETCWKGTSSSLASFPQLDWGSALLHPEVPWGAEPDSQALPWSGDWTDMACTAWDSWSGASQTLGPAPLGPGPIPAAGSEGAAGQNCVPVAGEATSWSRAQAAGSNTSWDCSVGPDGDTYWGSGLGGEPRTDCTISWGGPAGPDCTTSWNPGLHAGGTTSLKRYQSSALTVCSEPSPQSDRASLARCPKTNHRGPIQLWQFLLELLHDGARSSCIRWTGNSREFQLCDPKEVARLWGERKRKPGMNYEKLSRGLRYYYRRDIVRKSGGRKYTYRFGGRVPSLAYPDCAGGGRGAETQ
Summed up: as §1

In the next experiment the target is T8, ELF3 (Homo sapiens, UniProt P78545 1-371).
T8 sequence: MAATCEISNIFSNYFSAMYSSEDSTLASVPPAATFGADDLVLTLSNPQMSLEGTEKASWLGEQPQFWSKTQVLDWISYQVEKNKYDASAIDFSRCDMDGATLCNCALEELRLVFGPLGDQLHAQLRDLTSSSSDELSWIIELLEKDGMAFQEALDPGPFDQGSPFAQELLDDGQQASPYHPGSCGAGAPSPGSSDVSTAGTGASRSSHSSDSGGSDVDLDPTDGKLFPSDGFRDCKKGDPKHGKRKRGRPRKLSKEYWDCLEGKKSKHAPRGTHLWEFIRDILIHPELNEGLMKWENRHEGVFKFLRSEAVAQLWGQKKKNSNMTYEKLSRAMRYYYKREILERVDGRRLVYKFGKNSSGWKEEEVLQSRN
Summed up: as §1

The target in a further experiment is ETV1 (Homo sapiens, UniProt P50549 1-477). Summed up:
as §1

Another experiment addresses T9, ERF (Homo sapiens, UniProt P50548 1-548).
T9 sequence: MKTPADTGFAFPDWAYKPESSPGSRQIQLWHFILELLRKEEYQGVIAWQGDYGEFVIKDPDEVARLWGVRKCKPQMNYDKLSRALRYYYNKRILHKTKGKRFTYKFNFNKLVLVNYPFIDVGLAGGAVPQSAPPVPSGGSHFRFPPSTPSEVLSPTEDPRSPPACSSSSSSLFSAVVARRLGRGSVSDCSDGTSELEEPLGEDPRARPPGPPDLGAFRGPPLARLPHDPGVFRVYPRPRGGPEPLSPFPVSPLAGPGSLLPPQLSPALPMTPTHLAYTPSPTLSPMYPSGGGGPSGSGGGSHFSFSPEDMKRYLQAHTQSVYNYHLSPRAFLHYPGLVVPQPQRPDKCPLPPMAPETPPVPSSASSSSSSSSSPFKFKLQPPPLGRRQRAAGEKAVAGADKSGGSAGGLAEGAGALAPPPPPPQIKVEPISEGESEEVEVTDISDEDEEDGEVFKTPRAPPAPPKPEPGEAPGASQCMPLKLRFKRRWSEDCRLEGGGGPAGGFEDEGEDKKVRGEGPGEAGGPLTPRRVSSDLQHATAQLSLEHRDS
Summed up: as §1

The next experiment deals with T10, ETV3L (Homo sapiens, UniProt Q6ZN32 1-361).
T10 sequence: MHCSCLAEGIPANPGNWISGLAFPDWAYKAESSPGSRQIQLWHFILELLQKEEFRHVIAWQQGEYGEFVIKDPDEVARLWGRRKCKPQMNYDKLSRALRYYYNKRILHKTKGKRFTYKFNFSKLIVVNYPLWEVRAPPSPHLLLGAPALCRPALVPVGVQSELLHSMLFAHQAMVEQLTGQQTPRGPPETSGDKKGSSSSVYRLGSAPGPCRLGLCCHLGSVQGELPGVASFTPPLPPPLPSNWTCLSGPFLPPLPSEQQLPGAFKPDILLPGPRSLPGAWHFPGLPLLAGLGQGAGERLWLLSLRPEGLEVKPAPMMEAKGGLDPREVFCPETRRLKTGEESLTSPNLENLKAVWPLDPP
Summed up: as §1

For the next experiment, the target named is T11, ETS2 (Homo sapiens, UniProt P15036 1-469).
T11 sequence: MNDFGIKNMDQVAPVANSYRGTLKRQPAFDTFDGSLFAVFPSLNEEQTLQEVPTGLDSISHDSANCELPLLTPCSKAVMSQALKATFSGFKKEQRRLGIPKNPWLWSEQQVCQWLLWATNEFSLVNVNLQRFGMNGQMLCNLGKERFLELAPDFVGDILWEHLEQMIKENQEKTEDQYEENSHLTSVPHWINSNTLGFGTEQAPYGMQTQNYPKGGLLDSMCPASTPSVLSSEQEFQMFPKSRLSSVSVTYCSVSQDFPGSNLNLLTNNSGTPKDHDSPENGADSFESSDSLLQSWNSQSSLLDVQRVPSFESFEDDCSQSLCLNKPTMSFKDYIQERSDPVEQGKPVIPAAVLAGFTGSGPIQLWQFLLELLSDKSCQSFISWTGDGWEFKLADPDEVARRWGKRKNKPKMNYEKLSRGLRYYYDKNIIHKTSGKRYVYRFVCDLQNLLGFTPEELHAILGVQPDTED
Put shortly:
as §1

The target in another experiment is T12, ETV7 (Homo sapiens, UniProt Q9Y603 1-341).
T12 sequence: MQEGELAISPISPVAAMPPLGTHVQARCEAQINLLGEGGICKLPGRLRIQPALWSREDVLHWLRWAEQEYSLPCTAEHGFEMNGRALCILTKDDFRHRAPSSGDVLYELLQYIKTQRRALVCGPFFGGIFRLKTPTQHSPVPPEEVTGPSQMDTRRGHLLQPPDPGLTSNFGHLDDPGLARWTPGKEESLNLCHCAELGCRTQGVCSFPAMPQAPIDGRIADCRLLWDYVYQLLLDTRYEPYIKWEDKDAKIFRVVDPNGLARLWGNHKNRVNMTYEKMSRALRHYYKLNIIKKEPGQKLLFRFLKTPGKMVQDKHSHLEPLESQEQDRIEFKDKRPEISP
Summed up:
as §1

The target of another experiment is T13, ETV3 (Homo sapiens, UniProt P41162-2 1-143).
T13 sequence: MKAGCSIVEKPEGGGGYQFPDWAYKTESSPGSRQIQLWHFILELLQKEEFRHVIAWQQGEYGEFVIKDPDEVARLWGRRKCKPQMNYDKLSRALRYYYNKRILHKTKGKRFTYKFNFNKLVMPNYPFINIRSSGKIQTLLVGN
Put shortly:
as §1

In the next experiment the target is ETV6 (Homo sapiens, UniProt P41212 1-452). Put shortly:
as §1

Chain of SPIB (Q01892 whole entry): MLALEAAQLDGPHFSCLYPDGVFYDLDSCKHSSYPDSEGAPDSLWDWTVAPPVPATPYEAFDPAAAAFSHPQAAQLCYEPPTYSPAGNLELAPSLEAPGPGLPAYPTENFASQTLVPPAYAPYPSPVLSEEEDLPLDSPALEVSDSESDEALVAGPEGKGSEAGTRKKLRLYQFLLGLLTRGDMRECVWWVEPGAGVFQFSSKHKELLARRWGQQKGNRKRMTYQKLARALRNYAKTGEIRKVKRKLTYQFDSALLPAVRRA
Chain of ETV6 (P41212 whole entry): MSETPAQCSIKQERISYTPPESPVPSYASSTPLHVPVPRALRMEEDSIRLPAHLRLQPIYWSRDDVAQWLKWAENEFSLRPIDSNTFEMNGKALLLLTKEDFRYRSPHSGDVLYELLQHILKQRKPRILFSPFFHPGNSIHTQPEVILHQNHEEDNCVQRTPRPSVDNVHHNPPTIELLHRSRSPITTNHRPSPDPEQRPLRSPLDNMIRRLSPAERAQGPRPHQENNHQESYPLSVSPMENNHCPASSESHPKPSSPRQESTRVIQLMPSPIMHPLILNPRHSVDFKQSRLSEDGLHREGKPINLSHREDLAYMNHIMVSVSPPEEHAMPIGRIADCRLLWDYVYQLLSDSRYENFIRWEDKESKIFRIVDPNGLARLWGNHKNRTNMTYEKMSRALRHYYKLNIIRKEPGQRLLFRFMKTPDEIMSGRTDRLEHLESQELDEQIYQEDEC
Chain of ELF4 (Q99607 whole entry): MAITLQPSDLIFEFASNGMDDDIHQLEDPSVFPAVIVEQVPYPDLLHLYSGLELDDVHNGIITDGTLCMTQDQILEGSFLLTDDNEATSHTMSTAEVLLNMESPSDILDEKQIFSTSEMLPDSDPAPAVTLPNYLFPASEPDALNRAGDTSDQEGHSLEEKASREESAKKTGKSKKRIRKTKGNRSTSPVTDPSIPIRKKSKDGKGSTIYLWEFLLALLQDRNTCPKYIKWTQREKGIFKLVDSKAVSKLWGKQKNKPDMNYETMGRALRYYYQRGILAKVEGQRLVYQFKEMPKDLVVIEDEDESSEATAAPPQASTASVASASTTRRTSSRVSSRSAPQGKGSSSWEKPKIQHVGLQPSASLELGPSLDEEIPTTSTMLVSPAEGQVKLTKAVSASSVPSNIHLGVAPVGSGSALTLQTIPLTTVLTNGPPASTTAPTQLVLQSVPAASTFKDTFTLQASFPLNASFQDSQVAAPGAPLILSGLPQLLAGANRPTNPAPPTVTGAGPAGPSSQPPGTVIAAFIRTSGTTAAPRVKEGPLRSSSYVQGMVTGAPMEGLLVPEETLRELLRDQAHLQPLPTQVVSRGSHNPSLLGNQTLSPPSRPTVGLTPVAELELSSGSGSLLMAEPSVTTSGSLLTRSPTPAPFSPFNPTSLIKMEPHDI
Chain of ELF1 (P32519 whole entry): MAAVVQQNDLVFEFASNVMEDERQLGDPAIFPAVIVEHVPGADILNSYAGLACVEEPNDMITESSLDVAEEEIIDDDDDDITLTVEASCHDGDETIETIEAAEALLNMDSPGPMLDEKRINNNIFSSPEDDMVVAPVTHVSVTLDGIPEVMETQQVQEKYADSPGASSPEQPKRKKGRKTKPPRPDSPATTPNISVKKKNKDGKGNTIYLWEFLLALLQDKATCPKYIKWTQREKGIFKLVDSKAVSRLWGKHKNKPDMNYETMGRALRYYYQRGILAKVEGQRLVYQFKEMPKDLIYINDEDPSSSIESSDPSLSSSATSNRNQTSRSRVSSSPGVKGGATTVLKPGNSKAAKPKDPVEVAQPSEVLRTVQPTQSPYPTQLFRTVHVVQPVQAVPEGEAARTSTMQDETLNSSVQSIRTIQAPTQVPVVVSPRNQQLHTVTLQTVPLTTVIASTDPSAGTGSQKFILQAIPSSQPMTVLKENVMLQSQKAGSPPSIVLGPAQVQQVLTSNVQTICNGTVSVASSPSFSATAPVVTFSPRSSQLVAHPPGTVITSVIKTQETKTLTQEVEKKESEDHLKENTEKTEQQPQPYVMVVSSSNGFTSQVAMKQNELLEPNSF
Chain of ETV1 (P50549 whole entry): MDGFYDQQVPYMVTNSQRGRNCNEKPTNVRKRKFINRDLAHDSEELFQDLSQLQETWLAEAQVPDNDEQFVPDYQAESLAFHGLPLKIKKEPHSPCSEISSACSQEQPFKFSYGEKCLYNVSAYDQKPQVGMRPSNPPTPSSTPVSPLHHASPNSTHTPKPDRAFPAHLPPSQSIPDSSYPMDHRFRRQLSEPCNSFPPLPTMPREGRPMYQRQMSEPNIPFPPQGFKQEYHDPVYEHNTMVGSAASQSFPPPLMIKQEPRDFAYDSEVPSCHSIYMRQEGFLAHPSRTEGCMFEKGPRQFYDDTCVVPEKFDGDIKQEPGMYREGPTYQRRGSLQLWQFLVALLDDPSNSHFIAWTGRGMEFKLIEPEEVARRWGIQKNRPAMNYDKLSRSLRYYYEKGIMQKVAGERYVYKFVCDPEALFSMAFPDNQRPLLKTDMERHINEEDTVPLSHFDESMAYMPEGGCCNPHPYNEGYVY

On to GCGTCT, for which the binding signal is 1.05 fold enrichment (6-mer frequency, TF over GST control) with ELK1; 1.02 fold enrichment (6-mer frequency, TF over GST control) with GABPA; 1.08 fold enrichment (6-mer frequency, TF over GST control) with ERG; 1.08 fold enrichment (6-mer frequency, TF over GST control) with ELF1; 1.08 fold enrichment (6-mer frequency, TF over GST control) in the experiment with EHF; 1.19 fold enrichment (6-mer frequency, TF over GST control) in the experiment with SPIB. The binding signal in the experiment with FEV is 1.08 fold enrichment (6-mer frequency, TF over GST control); with ETV5, 1.04 fold enrichment (6-mer frequency, TF over GST control); with ELF4, 1.04 fold enrichment (6-mer frequency, TF over GST control); with ELK4, 1.11 fold enrichment (6-mer frequency, TF over GST control); in the experiment with ETV2 it was 1.1 fold enrichment (6-mer frequency, TF over GST control); with ELF3, 1.34 fold enrichment (6-mer frequency, TF over GST control). For the same sequence, the binding signal was 1.18 fold enrichment (6-mer frequency, TF over GST control) with ETV1; 1.12 fold enrichment (6-mer frequency, TF over GST control) with ERF; 1.1 fold enrichment (6-mer frequency, TF over GST control) with ETV3L; 1.04 fold enrichment (6-mer frequency, TF over GST control) with ETS2; 1.1 fold enrichment (6-mer frequency, TF over GST control) with ETV7; 1.11 fold enrichment (6-mer frequency, TF over GST control) with ETV3. Also, the binding signal with ETV6 is 1.04 fold enrichment (6-mer frequency, TF over GST control).
